Source: PubChem BioAssay (NCI)
Compounds without any hit were thinned out: in the full panel of roughly 83,000, 20% have a hit.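 Assay: single dose, 48 h. Readout: percent growth (0 = no net growth; negative = cell death). Active: <10.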 Calls of active or inactive are those of the source.

Assays:
Assay in all cases: NCI-60 one-dose screen, 48 h (100 = growth as untreated, 0 = no growth, -100 = all killed)
Conditions in all cases: 10 µM unless noted
DU-145 prostate = test system: DU-145 prostate
K-562 leukemia = test system: K-562 leukemia
MALME-3M melanoma = test system: MALME-3M melanoma
MDA-MB-231 breast = test system: MDA-MB-231 breast
RXF 393 renal = test system: RXF 393 renal
SF-268 CNS = test system: SF-268 CNS
SF-295 CNS = test system: SF-295 CNS
SF-539 CNS = test system: SF-539 CNS
UACC-257 melanoma = test system: UACC-257 melanoma
M14 melanoma = test system: M14 melanoma
HCT-15 colon = test system: HCT-15 colon
HT29 colon = test system: HT29 colon
SNB-75 CNS = test system: SNB-75 CNS
SNB-19 CNS = test system: SNB-19 CNS
U251 CNS = test system: U251 CNS
PC-3 prostate = test system: PC-3 prostate
SK-MEL-5 melanoma = test system: SK-MEL-5 melanoma
LOX IMVI melanoma = test system: LOX IMVI melanoma
SK-MEL-28 melanoma = test system: SK-MEL-28 melanoma
UACC-62 melanoma = test system: UACC-62 melanoma

Measured: growth

Cc1c2c(c(C)c3c1oc1cc(O)ccc13)C(=O)N(CCN1CCCCC1)C2=O
inactive: DU-145 prostate 68.4% | MALME-3M melanoma 100% | MDA-MB-231 breast 83% | RXF 393 renal 87.1% | SF-268 CNS 73.4% | SF-295 CNS 102% | SF-539 CNS 91.6% | UACC-257 melanoma 110% | M14 melanoma 91.7% | HCT-15 colon 95.4% | HT29 colon 61.3% | SNB-75 CNS 87.3% | SNB-19 CNS 88.9% | U251 CNS 86.4% | PC-3 prostate 83.8% | SK-MEL-5 melanoma 96% | LOX IMVI melanoma 95.4% | SK-MEL-28 melanoma 106%
active: K-562 leukemia 3.97%

CC1=C(SCCC(=O)OC(C[Se]C2=C(C)C(=O)c3ccccc3C2=O)C(=O)NCCCCCC(=O)OCc2ccccc2)C(=O)c2ccccc2C1=O (stereo unspecified)
active: SF-295 CNS -7.98% | SF-539 CNS 9.31% | M14 melanoma -1.57% | SK-MEL-5 melanoma 8.74%
inactive: DU-145 prostate 39.1% | K-562 leukemia 21.6% | MALME-3M melanoma 45.6% | MDA-MB-231 breast 59% | RXF 393 renal 57.8% | SF-268 CNS 48.8% | UACC-257 melanoma 45.4% | HCT-15 colon 56.5% | HT29 colon 25.9% | SNB-75 CNS 55.5% | SNB-19 CNS 38.6% | U251 CNS 22.9% | PC-3 prostate 11.4% | LOX IMVI melanoma 39.7% | SK-MEL-28 melanoma 53.6%

O=c1c2cc(F)ccc2sc2c(NCCN3CCCCC3)nc3ccccc3c12
active: K-562 leukemia -30.8% | M14 melanoma -61.7% | LOX IMVI melanoma -62.8% | SK-MEL-28 melanoma -14.9%
inactive: DU-145 prostate 53.5% | MALME-3M melanoma 58.5% | MDA-MB-231 breast 35.5% | RXF 393 renal 39.7% | SF-268 CNS 49.7% | SF-295 CNS 56% | SF-539 CNS 70.1% | UACC-257 melanoma 65.1% | HCT-15 colon 13.7% | HT29 colon 10.7% | SNB-75 CNS 37.3% | SNB-19 CNS 66.6% | U251 CNS 40.1% | PC-3 prostate 53.1% | SK-MEL-5 melanoma 70.1%

CC(CN1CCCCC1)C(=O)c1ccccc1 (stereo unspecified)
inactive: DU-145 prostate 104% | K-562 leukemia 101% | MALME-3M melanoma 107% | MDA-MB-231 breast 99.7% | RXF 393 renal 112% | SF-268 CNS 99.9% | SF-295 CNS 101% | SF-539 CNS 92.1% | UACC-257 melanoma 103% | M14 melanoma 98.3% | HCT-15 colon 107% | HT29 colon 101% | SNB-75 CNS 101% | SNB-19 CNS 101% | U251 CNS 101% | PC-3 prostate 95.4% | SK-MEL-5 melanoma 102% | LOX IMVI melanoma 98.3% | SK-MEL-28 melanoma 106%

CC1=C([Se]CC(OC(=O)CC[Se]c2ccccc2)C(=O)NCCCCCC(=O)OCc2ccccc2)C(=O)c2ccccc2C1=O (stereo unspecified)
inactive: DU-145 prostate 22.1% | K-562 leukemia 39.5% | MDA-MB-231 breast 32.3% | RXF 393 renal 35% | SF-539 CNS 15.3% | UACC-257 melanoma 35.9% | HCT-15 colon 50.1% | HT29 colon 41.2% | SNB-75 CNS 56.2% | SNB-19 CNS 31% | U251 CNS 12.7% | PC-3 prostate 30.7% | LOX IMVI melanoma 10.3% | SK-MEL-28 melanoma 21.7%
active: MALME-3M melanoma -31.3% | SF-268 CNS 4.54% | SF-295 CNS -7.86% | M14 melanoma -36.8% | SK-MEL-5 melanoma -24.9%

O=C(O)c1ccc2c(c1)CCC2
inactive: DU-145 prostate 118% | K-562 leukemia 91.3% | MALME-3M melanoma 106% | MDA-MB-231 breast 117% | RXF 393 renal 120% | SF-268 CNS 111% | SF-295 CNS 103% | SF-539 CNS 105% | UACC-257 melanoma 105% | M14 melanoma 101% | HCT-15 colon 104% | HT29 colon 103% | SNB-75 CNS 107% | SNB-19 CNS 103% | U251 CNS 104% | PC-3 prostate 106% | SK-MEL-5 melanoma 108% | LOX IMVI melanoma 97% | SK-MEL-28 melanoma 112%

c1ccc2c(c1)nc(CN1CCOCC1)n1cc(N3CCCC3)nc21
inactive: DU-145 prostate 106% | K-562 leukemia 67.8% | MALME-3M melanoma 96.9% | MDA-MB-231 breast 104% | RXF 393 renal 95% | SF-268 CNS 110% | SF-295 CNS 112% | SF-539 CNS 91.5% | UACC-257 melanoma 99.1% | M14 melanoma 107% | HCT-15 colon 97.3% | HT29 colon 111% | SNB-75 CNS 89.7% | SNB-19 CNS 102% | U251 CNS 102% | PC-3 prostate 82.1% | SK-MEL-5 melanoma 98% | LOX IMVI melanoma 102% | SK-MEL-28 melanoma 118%

COc1ccc(CN2C(=O)C(Cl)=C(Nc3cccc(C(F)(F)F)c3)C2=O)cc1
active: SF-539 CNS 7.41%
inactive: DU-145 prostate 84.9% | K-562 leukemia 27.9% | MALME-3M melanoma 52.1% | MDA-MB-231 breast 46.6% | RXF 393 renal 23.6% | SF-268 CNS 33.7% | SF-295 CNS 38.1% | UACC-257 melanoma 54.9% | M14 melanoma 63.5% | HCT-15 colon 34.8% | HT29 colon 57.1% | SNB-75 CNS 66.9% | SNB-19 CNS 44.7% | U251 CNS 28.2% | PC-3 prostate 19.2% | SK-MEL-5 melanoma 63.3% | LOX IMVI melanoma 25.2% | SK-MEL-28 melanoma 55.2%

COc1ccc(-c2nc(SCCC(C)C)nc(N/N=C\c3cccc([N+](=O)[O-])c3)c2C#N)cc1
active: SNB-75 CNS -14% | U251 CNS 8.23%
inactive: DU-145 prostate 34.1% | K-562 leukemia 56.8% | MALME-3M melanoma 50% | MDA-MB-231 breast 23.4% | RXF 393 renal 28% | SF-268 CNS 25.1% | SF-295 CNS 32.1% | SF-539 CNS 27.5% | UACC-257 melanoma 81% | M14 melanoma 61.3% | HCT-15 colon 38.7% | HT29 colon 30.3% | SNB-19 CNS 45.1% | PC-3 prostate 40.5% | SK-MEL-5 melanoma 71.1% | UACC-62 melanoma 67.5% | LOX IMVI melanoma 18.8% | SK-MEL-28 melanoma 67.5%

Cc1cc(/C=C\c2ccc3ccccc3[n+]2C)c(O)c2ncccc12
active: K-562 leukemia 8.28% | MALME-3M melanoma -4.74% | MDA-MB-231 breast 4.71% | RXF 393 renal -20.3% | SF-295 CNS 0.202% | SF-539 CNS -36.9% | M14 melanoma -51.6% | U251 CNS 9.3% | SK-MEL-5 melanoma 6.19% | LOX IMVI melanoma -27.2%
inactive: DU-145 prostate 26.2% | SF-268 CNS 14.1% | UACC-257 melanoma 16.4% | HCT-15 colon 27.9% | HT29 colon 25.7% | SNB-75 CNS 37.8% | SNB-19 CNS 11.9% | PC-3 prostate 34.1% | SK-MEL-28 melanoma 25.7%

NCCCNc1nc2ccccc2c2c(=O)c3cccc(Cl)c3sc12
inactive: MALME-3M melanoma 41.6% | RXF 393 renal 29.5% | SF-268 CNS 26.5% | SF-295 CNS 26.8% | SF-539 CNS 66.3% | UACC-257 melanoma 72.8% | SNB-75 CNS 41.7% | SNB-19 CNS 49.8% | PC-3 prostate 43.8% | SK-MEL-5 melanoma 60.3% | SK-MEL-28 melanoma 53.2%
active: DU-145 prostate -14.3% | K-562 leukemia -21.1% | MDA-MB-231 breast -18.3% | M14 melanoma -46.4% | HCT-15 colon -79.6% | HT29 colon -63.2% | U251 CNS -51.7% | LOX IMVI melanoma -90%

COc1ccc(/C=C/c2c(C(=O)/C=C/c3ccc(F)cc3)c(C)nc3ccccc23)cc1
inactive: DU-145 prostate 35.8% | K-562 leukemia 10.3% | MALME-3M melanoma 83.6% | MDA-MB-231 breast 54.8% | RXF 393 renal 55.5% | SF-268 CNS 69.3% | SF-295 CNS 62.4% | SF-539 CNS 81.5% | UACC-257 melanoma 66.6% | M14 melanoma 65% | HCT-15 colon 10.8% | HT29 colon 23.6% | SNB-75 CNS 52.1% | SNB-19 CNS 60.9% | U251 CNS 49.6% | PC-3 prostate 41.7% | SK-MEL-5 melanoma 63.4% | LOX IMVI melanoma 19.7% | SK-MEL-28 melanoma 55.3%

COc1cc2c(cc1-c1c(C)noc1C)ncc1nc(C3CCCCC3)n(C3CCC(OC(F)F)CC3)c12 (stereo unspecified)
inactive: DU-145 prostate 63% | K-562 leukemia 20.1% | MALME-3M melanoma 41.7% | MDA-MB-231 breast 35.9% | RXF 393 renal 36.5% | SF-268 CNS 57% | SF-295 CNS 33.9% | SF-539 CNS 47% | UACC-257 melanoma 40.3% | M14 melanoma 39.6% | HCT-15 colon 25.3% | HT29 colon 19.9% | SNB-75 CNS 23.3% | SNB-19 CNS 55.8% | U251 CNS 25.1% | PC-3 prostate 16.8% | LOX IMVI melanoma 17.8% | SK-MEL-28 melanoma 46.6%
active: SK-MEL-5 melanoma 9.79%

Cc1ccc(/C=C/c2c(C(=O)/C=C/c3ccc(Cl)cc3)c(C)nc3ccccc23)cc1
active: DU-145 prostate -38.8% | K-562 leukemia 5.31% | MALME-3M melanoma -31.2% | MDA-MB-231 breast -24.2% | RXF 393 renal -66.4% | SF-295 CNS -29.3% | SF-539 CNS -85.5% | UACC-257 melanoma 8.99% | M14 melanoma -0.212% | HCT-15 colon -39.9% | HT29 colon 8.51% | SNB-19 CNS -21.4% | U251 CNS -36.9% | SK-MEL-5 melanoma -40.6% | LOX IMVI melanoma -91% | SK-MEL-28 melanoma -55%
inactive: SF-268 CNS 38.1% | SNB-75 CNS 68.8% | PC-3 prostate 11.6%

O=C(/C=C/c1ccc(Cl)nc1)c1ccc(Cl)cc1Cl
inactive: DU-145 prostate 108% | MALME-3M melanoma 105% | MDA-MB-231 breast 107% | RXF 393 renal 104% | SF-268 CNS 102% | SF-295 CNS 91.1% | SF-539 CNS 107% | UACC-257 melanoma 94.5% | M14 melanoma 97.6% | HCT-15 colon 69.2% | HT29 colon 75.8% | SNB-75 CNS 108% | SNB-19 CNS 88.3% | U251 CNS 64% | PC-3 prostate 101% | SK-MEL-5 melanoma 99.5% | SK-MEL-28 melanoma 101%
active: K-562 leukemia 7.65% | LOX IMVI melanoma 6.52%

c1coc(-c2c3ccc(=[N+]4CCCCC4)cc-3oc3cc(N4CCCCC4)ccc23)c1
active: DU-145 prostate -96.2% | K-562 leukemia -49.9% | MALME-3M melanoma -71.9% | MDA-MB-231 breast -56.5% | RXF 393 renal -93.8% | SF-268 CNS -83.4% | SF-295 CNS -75.2% | SF-539 CNS -93.3% | UACC-257 melanoma -75.4% | M14 melanoma -94.3% | HCT-15 colon -80.7% | HT29 colon -80.9% | SNB-75 CNS -67.8% | SNB-19 CNS -93.2% | U251 CNS -85.2% | PC-3 prostate -73.8% | SK-MEL-5 melanoma -90.7% | UACC-62 melanoma -81.3% | LOX IMVI melanoma -87.2% | SK-MEL-28 melanoma -88.7%
